Data as given in PubChem BioAssay (EPA / NIEHS).
Where “and” joins values, the source holds several entries; their conditions need not be identical. Equal values may be shown once. Inconclusive results are not listed. Calls of active or inactive are those of the source. Rule for the calls, unless noted: active = hit-call score of the fitted dose curve at least 0.9, where 1 is the maximum; inconclusive = response in the unintended direction; inactive = score below 0.9.

Columns and labels:
[1] = read-out: sulfotransferase (SULT2A), SULT2A1 (gene 6822); assay: CLD_SULT2A_24hr: CellzDirect (CLD) Gene Expression Assay for sulfotransferase (SULT2A) at 24 hours (AID 2283694)
Summary of the method: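 Primary human hepatocytes from two donor preparations were dosed daily with fresh solutions, vehicle 0.2% DMSO. At 24 h, lysates went to quantitative nuclease protection (qNPA) with S1 digestion and chemiluminescent readout. Cytotoxicity was annotated from phase-contrast morphology.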

[2] = read-out: Cytochrome P450 2B6 (Homo sapiens) (UniProt P20813); assay: CLD_CYP2B6_48hr: CellzDirect (CLD) Gene Expression Assay for xenobiotic metabolism (CYP2B6) at 48 hours (AID 2283699);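 note: actives raise transcript level above DMSO so potency reflects induction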
Summary of the method: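 Primary human hepatocytes dosed daily for two days over multiple concentrations, 0.2% DMSO vehicle; CYP2B6 mRNA quantified at 48 h by qNPA chemiluminescence. Induction fitted as gain of signal versus DMSO; cytotoxicity annotated by morphology.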

[3] = read-out: Cytochrome P450 2C9 (Homo sapiens) (UniProt P11712); assay: CLD_CYP2C9_48hr: CellzDirect (CLD) Gene Expression Assay for xenobiotic metabolism (CYP2C9) at 48 hours (AID 2283701; active = hit-call score of the fitted dose curve at least 0.9, where 1 is the maximum; inactive = score below 0.9)
Summary of the method: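 Primary human hepatocytes (two donor preparations) dosed daily for two days with test chemicals, 0.2% DMSO vehicle; harvested at 48 h. mRNA induction quantified by qNPA chemiluminescence, fitted for gain of signal against DMSO baseline; cytotoxicity annotated from phase-contrast morphology.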

[4] = CLD_ACTIN_48hr: CellzDirect (CLD) Gene Expression Assay for Baseline Control (Actin) at 48 hours (AID 2283702)
Summary of the method: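 Primary human hepatocytes (two donor preparations) dosed daily for two days with ToxCast chemicals at multiple concentrations versus 0.2% DMSO vehicle; harvested at 48 h. Actin mRNA measured as a background control by quantitative nuclease protection assay with chemiluminescence.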

[5] = read-out: xenobiotic metabolism (CYP1A2), CYP1A2 (gene 1544); assay: CLD_CYP1A2_48hr: CellzDirect (CLD) Gene Expression Assay for xenobiotic metabolism (CYP1A2) at 48 hours (AID 2283703)
Summary of the method: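 Primary human hepatocytes from two donor preparations were dosed daily for two days at multiple concentrations in 0.2% DMSO vehicle. CYP1A2 mRNA was measured at 48 hours by chemiluminescent quantitative nuclease protection assay, with gain of signal fitted versus DMSO and cytotoxicity annotated from morphology.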

[6] = read-out: Broad substrate specificity ATP-binding cassette transporter ABCG2 (Homo sapiens) (UniProt Q9UNQ0); assay: CLD_ABCG2_48hr: CellzDirect (CLD) Gene Expression Assay for ABC Transporter (ABCG2) at 48 hours (AID 2283704)
Summary of the method: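 Primary human hepatocytes from two donors, dosed daily for 2 days, 0.2% DMSO vehicle, several concentrations. ABCG2 mRNA at 48 h by qNPA chemiluminescence, gain fitted versus DMSO; cytotoxicity flagged by morphology.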

[7] = read-out: xenobiotic metabolism (CYP1A1), CYP1A1 (gene 1543); assay: CLD_CYP1A1_48hr: CellzDirect (CLD) Gene Expression Assay for xenobiotic metabolism (CYP1A1) at 48 hours (AID 2283705)
Summary of the method: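 Primary human hepatocytes from two donors dosed daily for two days at multiple concentrations, 0.2% DMSO vehicle; CYP1A1 mRNA induction at 48 h by qNPA chemiluminescence. Cytotoxicity noted by phase-contrast morphology.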

[8] = read-out: organic anion transporter (SLCO1B1), SLCO1B1 (gene 10599); assay: CLD_SLCO1B1_48hr: CellzDirect (CLD) Gene Expression Assay for organic anion transporter (SLCO1B1) at 48 hours (AID 2283707)
Summary of the method: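 Primary human hepatocytes from two donor preparations dosed daily for two days with multiple concentrations, 0.2% DMSO vehicle. SLCO1B1 mRNA at 48 h by quantitative nuclease protection assay, chemiluminescence; gain-of-signal fitted versus DMSO.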

[9] = read-out: alkyl and aryl transferase (GSTA2), GSTA2 (gene 2939); assay: CLD_GSTA2_48hr: CellzDirect (CLD) Gene Expression Assay for alkyl and aryl transferase (GSTA2) at 48 hours (AID 2283708);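 note: active means mRNA induction above DMSO vehicle baseline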
Summary of the method: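 Primary human hepatocytes dosed daily for two days (0.2% DMSO vehicle), harvested at 48 h. GSTA2 mRNA induction measured by quantitative nuclease protection assay with chemiluminescent imaging, fitted for gain of signal relative to DMSO.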

[10] = read-out: glucuronosyltransferase (UGT1A1), UGT1A1 (gene 54658); assay: CLD_UGT1A1_48hr: CellzDirect (CLD) Gene Expression Assay for glucuronosyltransferase (UGT1A1) at 48 hours (AID 2283709);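 note: actives increase expression relative to DMSO so potency refers to induction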
Summary of the method: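 Human primary hepatocytes dosed daily for two days (0.2% DMSO vehicle), harvested at 48 h. UGT1A1 mRNA induction measured by quantitative nuclease protection assay with chemiluminescence; gain of signal versus DMSO; cytotoxicity flagged from morphology.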

[11] = read-out: sulfotransferase (SULT2A), SULT2A1 (gene 6822); assay: CLD_SULT2A_48hr: CellzDirect (CLD) Gene Expression Assay for sulfotransferase (SULT2A) at 48 hours (AID 2283710);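 note: hits raise SULT2A1 transcript above the 0.2% DMSO vehicle baseline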
Summary of the method: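 Primary human hepatocytes (two donor preparations) dosed daily for two days with chemicals at multiple concentrations, vehicle 0.2% DMSO; SULT2A1 mRNA induction at 48 h by quantitative nuclease protection assay, chemiluminescent read-out, fitted for gain of signal versus DMSO.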

[12] = read-out: HMG-CoA synthase (HMGCS2), HMGCS2 (gene 3158); assay: CLD_HMGCS2_48hr: CellzDirect (CLD) Gene Expression Assay for HMG-CoA synthase (HMGCS2) at 48 hours (AID 2283711)
Summary of the method: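 Primary human hepatocytes from two donors dosed daily for two days, 0.2% DMSO vehicle. HMGCS2 mRNA measured 48 h after dosing by quantitative nuclease protection assay with chemiluminescent read-out; induction fitted relative to DMSO, cytotoxicity flagged by microscopy.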

[13] = STM_H9_OrnithineISnorm_perc: Stemina devTOX quickPredict H9 human embryonic stem cell (hESC)-based Assay for Ornithine (ORN) Metabolite Biomarker, Normalized (AID 2283712; active = hit-call score of the fitted dose curve at least 0.9, where 1 is the maximum; inactive = score below 0.9;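 note: ornithine released into spent medium during last day measured by mass spectrometry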)
Summary of the method: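 H9 human embryonic stem cells kept pluripotent receive test chemical over 72 h, refreshed daily by media exchange. Media from the closing 24 h is deproteinized and analysed by UPLC-HRMS on an amide column; ornithine signal is scaled to labelled standard and vehicle.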

[14] = STM_H9_CystineISnorm_perc: Stemina devTOX quickPredict H9 human embryonic stem cell (hESC)-based Assay for Cystine (CYSS) Metabolite Biomarker, Normalized (AID 2283713; active = hit-call score of the fitted dose curve at least 0.9, where 1 is the maximum; inactive = score below 0.9)
Summary of the method: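 H9 hESC, pluripotent; compound 72h, re-dosed q24h with medium change. Last-24h medium → 40% acetonitrile deproteinization → UPLC-HRMS. CYSS area / C13-CYSS standard, then % of 0.1% DMSO median.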

[15] = STM_H9_OrnCyssISnorm_ratio: Stemina devTOX quickPredict H9 human embryonic stem cell (hESC)-based Assay for Ornithine (ORN):Cystine (CYSS) Ratio (AID 2283714)
Summary of the method: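 Steps: H9 hESCs in pluripotent state dosed 72h, medium plus compound renewed every 24h; conditioned medium from the final 24h deproteinized in 40% acetonitrile; ORN and CYSS quantified by UPLC-HRMS with C13 spike-ins; ratio relative to vehicle.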

[16] = CEETOX_H295R_MTT_cell_viability: Viability Assessment in the CeeTox HT-H295R MTT Assay (AID 2283718; active = hit-call score of the fitted dose curve at least 0.9, where 1 is the maximum; inactive = score below 0.9;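 for AC50: curve fitted both ways so AC50 may mark viability loss or gain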)
Summary of the method: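 MTT reduction (0.5 mg/ml, 4 h at 37 C; absorbance at 570 and 650 nm) gave viability as background-corrected percent change versus controls. H295R cells had 48 h forskolin (10 uM) prestimulation, then 48 h chemical exposure at 0.1% DMSO.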

[17] = Tanguay_ZF_120hpf_ActivityScore_legacy: (Legacy) Oregon State University Tanguay Lab 120 Hour Post-fertilization zebrafish Assay Score for Activity (AID 2283742);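 for AC50: dechorionated Tropical 5D wild-type zebrafish embryos held singly per well; static exposure from 6 hpf until 120 hpf at 28 °C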
Summary of the method: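 Embryos are staged, enzymatically dechorionated at 4 hpf, placed individually at 6 hpf, then held in test chemical (0.64% DMSO) at 28C until 120 hpf. Mortality and malformations are scored by brightfield, with non-mortality endpoints skipped for dead embryos.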

[18] = read-out: ABC Transporter (ABCB11), ABCB11 (gene 8647); assay: CLD_ABCB11_48hr: CellzDirect (CLD) Gene Expression Assay for ABC Transporter (ABCB11) at 48 hours (AID 2283697)
Summary of the method: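 Primary human hepatocytes from two donor preparations dosed daily for two days at multiple concentrations; 0.2% DMSO vehicle. ABCB11 mRNA at 48 h by quantitative nuclease protection assay, chemiluminescence; fitted for induction versus DMSO.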

Measured: AC50

Chain of Broad substrate specificity ATP-binding cassette transporter ABCG2 (Homo sapiens) (Q9UNQ0 whole entry, looked up): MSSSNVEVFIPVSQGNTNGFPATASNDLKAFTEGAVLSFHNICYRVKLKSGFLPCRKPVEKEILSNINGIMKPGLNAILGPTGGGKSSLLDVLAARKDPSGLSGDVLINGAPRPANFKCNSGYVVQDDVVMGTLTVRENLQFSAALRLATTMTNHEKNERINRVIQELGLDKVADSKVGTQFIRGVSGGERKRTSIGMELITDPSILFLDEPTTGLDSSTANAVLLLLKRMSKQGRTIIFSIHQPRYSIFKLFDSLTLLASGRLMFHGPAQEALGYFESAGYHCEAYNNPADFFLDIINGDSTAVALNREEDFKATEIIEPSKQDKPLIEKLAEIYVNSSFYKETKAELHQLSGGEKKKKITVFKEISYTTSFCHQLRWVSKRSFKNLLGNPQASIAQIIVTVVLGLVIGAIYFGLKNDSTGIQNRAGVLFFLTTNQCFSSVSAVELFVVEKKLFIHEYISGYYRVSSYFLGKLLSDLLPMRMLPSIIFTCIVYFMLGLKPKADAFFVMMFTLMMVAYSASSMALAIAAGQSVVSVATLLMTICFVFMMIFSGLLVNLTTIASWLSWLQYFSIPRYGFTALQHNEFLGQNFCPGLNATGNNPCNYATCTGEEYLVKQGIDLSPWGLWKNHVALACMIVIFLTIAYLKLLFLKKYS

CCCCOC(=O)c1ccccc1C(=O)OCCCC
inactive: [1] | [2] | [3] | [4] | [6] | [7] | [8] | [9] | [10] | [11] | [12] | [16] | [17]
active: [5] 10.6 µM and 11.1 µM | [13] 76.3 µM | [14] 50 µM | [15] 56 µM

COc1nc(C)nc(NC(=O)NS(=O)(=O)c2ccccc2Cl)n1
inactive: [1] | [18] | [2] | [3] | [4] | [5] | [6] | [7] | [8] | [9] | [10]

COC(=O)C=C(C)OP(=O)(OC)OC
active: [2] 0.0004 µM
inactive: [1] | [18] | [4] | [5] | [6] | [7] | [9] | [10] | [11] | [17]

CCCCNC(=O)OCC#CI
active: [17] 15.8 µM
inactive: [1] | [2] | [4] | [5] | [6] | [7] | [9]

N#CC(CCc1ccc(Cl)cc1)(Cn1cncn1)c1ccccc1 (centres undefined)
inactive: [1] | [4] | [6] | [9] | [10] | [12] | [16] | [17]
active: [2] 0.434 µM | [5] 2.3 µM | [7] 2.53 µM | [11] 20 µM

CC1COC(Cn2cncn2)(c2ccc(Oc3ccc(Cl)cc3)cc2Cl)O1 (centres undefined)
active: [5] 0.397 µM | [7] 2 µM | [13] 3.93 µM | [14] 2.87 µM | [15] 3.88 µM | [16] 0.0749 µM
inactive: [1] | [2] | [4] | [6] | [9] | [10] | [11] | [12] | [17]
